Assay results from PubChem BioAssay (EPA / NIEHS).
Where a structure was tested more than once in an assay, its records may differ in their call. Activity calls are given as the source filed them. How the source made its calls: active means hit-call score of the fitted dose curve at least 0.9, where 1 is the maximum; inactive means score below 0.9.

Tests used:
[1] = BSK_CASM3C_SRB: Viability Assessment in the BioMAP Diversity Plus: CASM3C Assay (AID 2283050); settings: primary human coronary artery smooth muscle cells;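 further: cells exposed to compound for 24 h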
[2] = read-out: Thrombomodulin, THBD (gene 7056); experiment: BSK_CASM3C_Thrombomodulin: BioMAP Diversity Plus: CASM3C Assay for Thrombomodulin Biomarker Activity (AID 2283051); settings: primary human coronary artery smooth muscle cells; actives raise or lower the signal;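 further: thrombomodulin protein level measured by ELISA 24 h after dosing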
[3] = read-out: Tissue Factor, F3 (gene 2152); experiment: BSK_CASM3C_TissueFactor: BioMAP Diversity Plus: CASM3C Assay for Tissue Factor Biomarker Activity (AID 2283052); settings: primary human coronary artery smooth muscle cells; actives raise or lower the signal;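 further: cell surface tissue factor protein level read by ELISA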
[4] = read-out: Interferon-gamma inducible Protein 10 (IP10), CXCL10 (gene 3627); experiment: BSK_hDFCGF_IP10: BioMAP Diversity Plus: hDFCGF Assay for Interferon-gamma inducible Protein 10 (IP10) Biomarker Activity (AID 2283053); settings: primary human foreskin fibroblasts; actives raise or lower the signal
Procedure, shortened: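 Chemical-treated human skin fibroblasts (primary) were sampled at 24 h for IP-10 by ELISA. Both increases and decreases relative to DMSO were scored.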

[5] = read-out: Urokinase-type plasminogen activator receptor (uPAR), PLAUR (gene 5329); experiment: BSK_CASM3C_uPAR: BioMAP Diversity Plus: CASM3C Assay for Urokinase-type plasminogen activator receptor (uPAR) Biomarker Activity (AID 2283054); settings: primary human coronary artery smooth muscle cells; actives raise or lower the signal;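 further: cell-surface uPAR protein level quantified by ELISA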
[6] = read-out: Vascular cell adhesion molecule 1 (VCAM1), VCAM1 (gene 7412); experiment: BSK_CASM3C_VCAM1: BioMAP Diversity Plus: CASM3C Assay for Vascular cell adhesion molecule 1 (VCAM1) Biomarker Activity (AID 2283055); settings: primary human coronary artery smooth muscle cells; actives raise or lower the signal;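 further: VCAM-1 protein level quantified by ELISA on the cells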
[7] = read-out: Collagen III, COL3A1 (gene 1281); experiment: BSK_hDFCGF_CollagenIII: BioMAP Diversity Plus: hDFCGF Assay for Collagen III Biomarker Activity (AID 2283056); settings: primary human foreskin fibroblasts; actives raise or lower the signal
Procedure, shortened: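 Human foreskin fibroblast primary cultures sampled 24 h after dosing; Collagen III quantified by ELISA. Signal fitted bidirectionally against DMSO baseline.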

[8] = read-out: Epidermal growth factor receptor (EGFR), EGFR (gene 1956); experiment: BSK_hDFCGF_EGFR: BioMAP Diversity Plus: hDFCGF Assay for Epidermal growth factor receptor (EGFR) Biomarker Activity (AID 2283057); settings: primary human foreskin fibroblasts; actives raise or lower the signal
Procedure, shortened: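 Cell-based multiplexed assay in primary human foreskin fibroblasts. EGFR is read by ELISA 24 h after treatment and compared with DMSO controls.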

[9] = read-out: Interleukin-8 (IL8), CXCL8 (gene 3576); experiment: BSK_hDFCGF_IL8: BioMAP Diversity Plus: hDFCGF Assay for Interleukin-8 (IL8) Biomarker Activity (AID 2283058); settings: primary human foreskin fibroblasts; actives raise or lower the signal
Procedure, shortened: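 Primary human foreskin fibroblasts (hDFCGF system) dosed with chemical; IL-8 measured by ELISA 24 hours later. Bidirectional curve fitting relative to DMSO baseline; cytotoxicity tracked in parallel cultures by SRB total protein staining.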

[10] = BSK_hDFCGF_Proliferation: Cell Proliferation Assessment in the BioMAP Diversity Plus: hDFCGF Assay (AID 2283059); settings: primary human foreskin fibroblasts;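 further: curves fitted for both rise and fall of signal versus DMSO baseline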
Procedure, shortened: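 Steps: dose primary human dermal fibroblasts (foreskin); […] fix in 10% TCA; stain with 0.1% SRB; read 560 nm; fit gain or loss of signal against DMSO.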

[11] = read-out: Macrophage colony-stimulating factor (MCSF), CSF1 (gene 1435); experiment: BSK_hDFCGF_MCSF: BioMAP Diversity Plus: hDFCGF Assay for Macrophage colony-stimulating factor (MCSF) Biomarker Activity (AID 2283060); settings: primary human foreskin fibroblasts; actives raise or lower the signal
Procedure, shortened: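 Human foreskin fibroblast primary cultures; M-CSF measured by ELISA 24 hours after chemical dosing. Bidirectional fitting relative to DMSO, with overt cytotoxicity tracked by parallel SRB total-protein staining (0.1% SRB, 10% TCA fixation, 560 nm).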

[12] = BSK_hDFCGF_SRB: Viability Assessment in the BioMAP Diversity Plus: hDFCGF Assay (AID 2283061); settings: primary human foreskin fibroblasts;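 further: cells exposed to compound for 24 h before the read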
Procedure, shortened: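 Human foreskin fibroblasts in 96-well plates were treated 24 h. Total protein was measured by 0.1% SRB staining after 10% TCA fixation, read at 560 nm. Data were fitted bidirectionally against DMSO.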

[13] = read-out: TIMP metallopeptidase inhibitor 1 (TIMP1), TIMP1 (gene 7076); experiment: BSK_hDFCGF_TIMP1: BioMAP Diversity Plus: hDFCGF Assay for TIMP metallopeptidase inhibitor 1 (TIMP1) Biomarker Activity (AID 2283062); settings: primary human foreskin fibroblasts; actives raise or lower the signal
Procedure, shortened: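 Human foreskin fibroblast primary cultures dosed for 24 h; secreted/surface TIMP-1 quantified by ELISA. Bidirectional curve fitting against DMSO baseline; cytotoxicity tracked in parallel cultures by SRB total-protein staining.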

[14] = read-out: Monokine induced gamma interferon (MIG), CXCL9 (gene 4283); experiment: BSK_hDFCGF_MIG: BioMAP Diversity Plus: hDFCGF Assay for Monokine induced gamma interferon (MIG) Biomarker Activity (AID 2283063); settings: primary human foreskin fibroblasts; actives raise or lower the signal
Procedure, shortened: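 MIG/CXCL9 measured by ELISA 24 h after dosing primary human skin fibroblasts. Activity fitted in both directions against DMSO controls. Cytotoxicity was checked in parallel cultures by SRB staining read at 560 nm.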

[15] = read-out: Matrix Metallopeptidase 1 (MMP1), MMP1 (gene 4312); experiment: BSK_hDFCGF_MMP1: BioMAP Diversity Plus: hDFCGF Assay for Matrix Metallopeptidase 1 (MMP1) Biomarker Activity (AID 2283064); settings: primary human foreskin fibroblasts; actives raise or lower the signal
Procedure, shortened: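 Human foreskin fibroblasts exposed to chemical for 24 h; MMP1 detected by ELISA, with DMSO as baseline for bidirectional fitting.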

[16] = read-out: Vascular cell adhesion molecule 1 (VCAM1), VCAM1 (gene 7412); experiment: BSK_hDFCGF_VCAM1: BioMAP Diversity Plus: hDFCGF Assay for Vascular cell adhesion molecule 1 (VCAM1) Biomarker Activity (AID 2283065); settings: primary human foreskin fibroblasts; actives raise or lower the signal
Procedure, shortened: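 Human foreskin fibroblast primary cells dosed with chemical, VCAM-1 measured by ELISA at 24 h. Bidirectional curve fitting relative to DMSO as negative control/baseline.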

[17] = read-out: Plasminogen activator inhibitor-1 (PAI1), SERPINE1 (gene 5054); experiment: BSK_hDFCGF_PAI1: BioMAP Diversity Plus: hDFCGF Assay for Plasminogen activator inhibitor-1 (PAI1) Biomarker Activity (AID 2283066); settings: primary human foreskin fibroblasts; actives raise or lower the signal
Procedure, shortened: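 Human skin fibroblast cultures receive chemical for 24 h before PAI-1 is measured by ELISA; signal changes are fitted bidirectionally against DMSO-treated wells.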

[18] = read-out: Intercellular Adhesion Molecule 1 (ICAM1), ICAM1 (gene 3383); experiment: BSK_KF3CT_ICAM1: BioMAP Diversity Plus: KF3CT Assay for Intercellular Adhesion Molecule 1 (ICAM1) Biomarker Activity (AID 2283067); settings: primary human keratinocytes with fibroblasts; actives raise or lower the signal
Procedure, shortened: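 Human keratinocyte–foreskin fibroblast co-culture was treated for 24 h. Cell-surface ICAM-1 was quantified by ELISA, fitted bidirectionally relative to DMSO. Cytotoxicity was checked in parallel cultures by SRB total-protein staining.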

[19] = read-out: Interferon-gamma inducible Protein 10 (IP10), CXCL10 (gene 3627); experiment: BSK_KF3CT_IP10: BioMAP Diversity Plus: KF3CT Assay for Interferon-gamma inducible Protein 10 (IP10) Biomarker Activity (AID 2283068); settings: primary human keratinocytes with fibroblasts; actives raise or lower the signal
Procedure, shortened: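 KF3CT co-culture (keratinocytes + foreskin fibroblasts), 24 h compound, IP-10 by ELISA; bidirectional fit vs DMSO baseline.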

[20] = BSK_KF3CT_SRB: Viability Assessment in the BioMAP Diversity Plus: KF3CT Assay (AID 2283069); settings: primary human keratinocytes with fibroblasts;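 further: read 24 h after compound addition; fitted for both signal gain and loss against DMSO baseline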
Procedure, shortened: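 Overt cytotoxicity is assessed as total protein by sulforhodamine B staining in parallel human skin co-cultures at 24 h after dosing. DMSO serves as negative control and baseline.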

Question: With `c1ccc2[nH]c(-c3cscn3)nc2c1` as the compound, how does the outcome [1] read?
Answer: inactive

Question: What about the outcome [2] of the same compound?
Answer: inactive

Question: And the outcome [3]?
Answer: inactive

Question: And the outcome [4]?
Answer: inactive

Question: And the outcome [5]?
Answer: inactive

Question: And the outcome [6]?
Answer: inactive

Question: And the outcome [7]?
Answer: inactive

Question: And the outcome [8]?
Answer: inactive

Question: And the outcome [9]?
Answer: inactive

Question: And the outcome [10]?
Answer: inactive

Question: And the outcome [11]?
Answer: inactive

Question: And the outcome [12]?
Answer: inactive

Question: What about the outcome [13] of the same compound?
Answer: inactive

Question: What about the outcome [14] of the same compound?
Answer: inactive

Question: And the outcome [15]?
Answer: inactive

Question: What about the outcome [16] of the same compound?
Answer: inactive

Question: What about the outcome [17] of the same compound?
Answer: inactive

Question: And the outcome [18]?
Answer: inactive

Question: What about the outcome [19] of the same compound?
Answer: inactive

Question: What about the outcome [20] of the same compound?
Answer: inactive

Question: For `CC(C)(C)[C@@H](O)[C@@H](Cc1ccc(Cl)cc1)n1cncn1`, which outcome [1] is on record?
Answer: inactive

Question: What about the outcome [2] of the same compound?
Answer: inactive

Question: What about the outcome [3] of the same compound?
Answer: inactive

Question: What about the outcome [4] of the same compound?
Answer: inactive

Question: What about the outcome [5] of the same compound?
Answer: inactive

Question: And the outcome [6]?
Answer: inactive

Question: And the outcome [7]?
Answer: inactive

Question: What about the outcome [9] of the same compound?
Answer: inactive

Question: What about the outcome [10] of the same compound?
Answer: inactive

Question: And the outcome [11]?
Answer: inactive

Question: And the outcome [12]?
Answer: inactive

Question: What about the outcome [13] of the same compound?
Answer: inactive

Question: What about the outcome [14] of the same compound?
Answer: inactive

Question: And the AC50 [15]?
Answer: 1.42 µM (active)

Question: And the outcome [16]?
Answer: inactive

Question: What about the outcome [17] of the same compound?
Answer: inactive

Question: And the outcome [18]?
Answer: inactive

Question: What about the outcome [19] of the same compound?
Answer: inactive

Question: What about the outcome [20] of the same compound?
Answer: inactive

Question: For `CCOC(=O)NCCOc1ccc(Oc2ccccc2)cc1`, which outcome [1] is on record?
Answer: inactive

Question: What about the outcome [2] of the same compound?
Answer: inactive

Question: And the outcome [3]?
Answer: inactive

Question: What about the outcome [4] of the same compound?
Answer: inactive

Question: What about the outcome [5] of the same compound?
Answer: inactive

Question: What about the outcome [6] of the same compound?
Answer: inactive

Question: And the AC50 [7]?
Answer: 12.6 µM (active)

Question: And the outcome [9]?
Answer: inactive

Question: What about the AC50 [10] of the same compound?
Answer: 24.7 µM (active)

Question: What about the AC50 [11] of the same compound?
Answer: 23.1 µM (active)

Question: And the outcome [12]?
Answer: inactive

Question: What about the outcome [13] of the same compound?
Answer: inactive

Question: And the outcome [14]?
Answer: inactive

Question: What about the outcome [15] of the same compound?
Answer: inactive

Question: And the outcome [16]?
Answer: inactive

Question: What about the outcome [17] of the same compound?
Answer: inactive

Question: And the outcome [18]?
Answer: inactive

Question: And the outcome [19]?
Answer: inactive

Question: What about the outcome [20] of the same compound?
Answer: inactive

Question: What does the source list for `CCCCOC(=O)[C@@H](C)Oc1ccc(Oc2ccc(C(F)(F)F)cn2)cc1`?
Answer: outcome [1]: inactive; outcome [2]: inactive; outcome [3]: inactive; outcome [4]: inactive; outcome [5]: inactive; outcome [6]: inactive; outcome [7]: inactive; outcome [9]: inactive; outcome [10]: inactive; outcome [11]: inactive; outcome [12]: inactive; outcome [13]: inactive; outcome [14]: inactive; outcome [15]: inactive; outcome [16]: inactive; outcome [17]: inactive; outcome [18]: inactive; outcome [19]: inactive; outcome [20]: inactive

Question: Which results are given for `O=C(O)c1ccccc1`?
Answer: outcome [1]: inactive; outcome [2]: inactive; outcome [3]: inactive; outcome [4]: inactive; outcome [5]: inactive; outcome [6]: inactive; outcome [7]: inactive; outcome [9]: inactive; outcome [10]: inactive; outcome [11]: inactive; outcome [12]: inactive; outcome [13]: inactive; outcome [14]: inactive; outcome [15]: inactive; outcome [16]: inactive; outcome [17]: inactive; outcome [18]: inactive; outcome [19]: inactive; outcome [20]: inactive

Question: With `CCCN(CCC)C(=O)SCC` as the compound, how does the outcome [1] read?
Answer: inactive

Question: What about the outcome [2] of the same compound?
Answer: inactive

Question: And the outcome [3]?
Answer: inactive

Question: And the outcome [4]?
Answer: inactive

Question: What about the outcome [5] of the same compound?
Answer: inactive

Question: And the outcome [6]?
Answer: inactive

Question: And the outcome [7]?
Answer: inactive

Question: What about the outcome [8] of the same compound?
Answer: inactive

Question: What about the outcome [9] of the same compound?
Answer: inactive

Question: What about the outcome [10] of the same compound?
Answer: inactive

Question: And the outcome [11]?
Answer: inactive

Question: What about the outcome [12] of the same compound?
Answer: inactive

Question: And the outcome [13]?
Answer: inactive

Question: What about the outcome [14] of the same compound?
Answer: inactive

Question: And the outcome [15]?
Answer: inactive

Question: And the outcome [16]?
Answer: inactive

Question: And the outcome [17]?
Answer: inactive

Question: What about the outcome [18] of the same compound?
Answer: inactive

Question: What about the AC50 [19] of the same compound?
Answer: 36.1 µM (active)

Question: What about the outcome [19] of the same compound?
Answer: inactive

Question: And the outcome [20]?
Answer: inactive
